Here are results for ten compounds from PubChem BioAssay AID1224865 (Sanford-Burnham Center for Chemical Genomics, 2016).

About 1,100 (0.31%) of roughly 360,000 compounds were called active. Only a selection was taken, and actives are over-represented in it overall. Values without a mark were called inactive. Cut-off read from the data, not from the text of the source: active = activity change above about 30% (passing the limit was not always enough); inactive = the rest.

The target in the assay is Hepatocyte nuclear factor 4-alpha (Homo sapiens) (UniProt P41235). As to the kind of experiment: change in binding of human HNF4A to DNA, primary screen, biochemical, fluorescence polarization, FITC-DNA (AID 1224865). The note with it: 1 h, at 10 µM, active compounds read high. For orientation: Fluorescence polarisation rises when a labelled molecule tumbles more slowly, as on binding a larger partner.
Hepatocyte nuclear factor 4-alpha (Homo sapiens), sequence (P41235 whole entry, looked up): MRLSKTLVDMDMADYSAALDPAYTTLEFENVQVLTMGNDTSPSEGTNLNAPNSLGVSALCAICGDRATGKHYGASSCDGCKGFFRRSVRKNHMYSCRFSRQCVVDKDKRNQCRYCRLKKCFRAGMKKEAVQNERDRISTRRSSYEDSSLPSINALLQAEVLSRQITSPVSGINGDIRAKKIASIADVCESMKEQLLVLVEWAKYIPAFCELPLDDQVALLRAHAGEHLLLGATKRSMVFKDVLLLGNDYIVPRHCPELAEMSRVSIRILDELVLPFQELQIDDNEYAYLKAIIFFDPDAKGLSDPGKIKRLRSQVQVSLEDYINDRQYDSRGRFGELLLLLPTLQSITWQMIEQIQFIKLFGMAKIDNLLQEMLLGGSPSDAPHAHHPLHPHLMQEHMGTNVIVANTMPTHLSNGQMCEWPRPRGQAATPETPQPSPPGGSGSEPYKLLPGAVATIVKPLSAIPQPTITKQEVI
Regarding `C=Cn1ccnc1P(=S)(c1cc(N(CC)CC)ns1)c1nccn1C=C`, the activity change was -0.17%.

As to `CCN(CC)c1ccc([N+](=O)[O-])c2cccnc12`, the activity change was 4.4%.

Take `O=C(CN1CCCCC1)Nc1ccc(Br)cc1C(=O)c1ccccc1Cl`: the activity change was -1.1%.

For `O=C(CCN1CCCCC1)NCC(=O)Nc1ccc(Br)cc1C(=O)c1ccccc1`, the activity change is 53% (active).

As to `COc1ccc(-c2nn(CCC#N)cc2C(=O)Nc2ccc(C(C)=O)cc2)cc1`, the activity change was 2.38%.

With `CCOCCc1c(O)[nH]c(=S)[nH]c1=O`, the activity change was -0.41%.

Regarding `CN1CCN(C(=S)SCC(=O)Nc2ccc(Cl)cc2C(=O)c2ccccc2)CC1`, the activity change was -2.35%.

Consider `O=C1N=c2ccccc2=C/C1=C\c1c(O)[nH]c(=S)[nH]c1=O`, for which the activity change is 4.26%.

Regarding `COc1ccccc1N=Nc1c(O)[nH]c(=S)[nH]c1=O`, the activity change is 68.8% (active).

For the compound `CC1CC=CCC12C(=O)NC(=S)NC2=O` (stereo not given), the activity change was -0.2%.
